{"source": "PubChem BioAssay (NCATS)", "note": "Results filed as inconclusive are left out. Calls of active or inactive are those of the source. Calls come from the whole dose curve; as a rule, active = well fitted inhibition curve with a large enough effect; inconclusive = small, poorly fitted or top-dose-only effect; inactive = flat fitted curve, though single readings scatter."}
{"test_system": "Zika virus NS2B-NS3 protease", "assay": "Primary screen GU AMC qHTS for Zika virus inhibitors (AID 1347154);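 note: 0% = no-inhibitor control and -100% = no-enzyme control; nearly all actives have a fitted effect of over 70% in size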", "conditions": "Zika NS2B-NS3 unlinked protease, AMC fluorogenic substrate; series mostly up to 54.1 µM; activity change, negative = inhibition: at the top concentration", "outline": "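Unlinked Zika NS2B hydrophilic domain–NS3 protease complex at 25 nM in 10 mM Tris-HCl pH 8.0, 0.01% Tween 20, with an AMC peptide substrate. Fluorescence change (340/450 nm) over 15 min at room temperature, normalized to controls, fitted to 4-parameter Hill.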"}
{"compound": "CCNC(=O)/C=C/c1cccc(Br)c1", "activity change, negative = inhibition": "-4.07% (inactive)"}
{"compound": "Cl/C(=C\\n1cncn1)c1ccc(Cl)cc1Cl", "Potency": "inactive"}
{"compound": "CCCCNC(=O)NS(=O)(=O)c1ccc(N)cc1", "activity change, negative = inhibition": "-2.75% (inactive)"}
{"compound": "COc1cc(C)nc(-n2nc(C)cc2OC)n1", "activity change, negative = inhibition": "-2.4% (inactive)"}
{"compound": "Cc1cc(NS(=O)(=O)c2ccc(N)cc2)nc(C)n1", "activity change, negative = inhibition": "1.04% (inactive)"}
{"compound": "O=[N+]([O-])c1cccc(S(=O)(=O)NCCNS(=O)(=O)c2cccc([N+](=O)[O-])c2)c1", "activity change, negative = inhibition": "-2.57% (inactive)"}
{"compound": "O=C1OC(CN2CCOCC2)CN1/N=C/c1ccc([N+](=O)[O-])o1", "note": "(centres undefined)", "activity change, negative = inhibition": "-8.53% (inactive)"}
{"compound": "Cc1c[nH]c2ccccc12", "activity change, negative = inhibition": "-3.13% (inactive)"}
{"compound": "c1ccc(-c2nc[nH]c2-c2ccccc2)cc1", "activity change, negative = inhibition": "0.101% (inactive)"}
{"compound": "CCc1ccc(C(=O)C(C)CN2CCCCC2)cc1", "note": "(centres undefined)", "activity change, negative = inhibition": "9.42% (inactive)"}
{"compound": "O=C(O)Cc1csc(-c2ccc(Cl)cc2)n1", "activity change, negative = inhibition": "-1.4% (inactive)"}
{"compound": "OCc1ccccn1", "activity change, negative = inhibition": "1.33% (inactive)"}
{"compound": "COc1ccc(-c2cc(C(F)F)nn2-c2ccc(S(N)(=O)=O)cc2)cc1F", "activity change, negative = inhibition": "-4.56% (inactive)"}
{"compound": "CCC1Nc2cc(Cl)c(S(N)(=O)=O)cc2S(=O)(=O)N1", "note": "(centres undefined)", "activity change, negative = inhibition": "-3.12% (inactive)"}
{"compound": "CCCN(CCC)S(=O)(=O)c1ccc(C(=O)O)cc1", "activity change, negative = inhibition": "11.9% (inactive)"}
{"compound": "CCOC(=O)C(C#N)=C(c1ccccc1)c1ccccc1", "activity change, negative = inhibition": "-9.01% (inactive)"}
{"compound": "C[N+]1(C)CCC(=C(c2ccccc2)c2ccccc2)CC1", "activity change, negative = inhibition": "112% (inactive)"}
{"compound": "CC[C@H](c1ccc(O)cc1)[C@@H](CC)c1ccc(O)cc1", "activity change, negative = inhibition": "-19.8% (inactive)"}
{"compound": "CCCCCN=C(N)N/N=C/c1c[nH]c2ccc(OC)cc12", "activity change, negative = inhibition": "15.9% (inactive)"}
{"compound": "COc1cc(C(=O)N2CCCCCCC2)cc(OC)c1OC", "activity change, negative = inhibition": "2.93% (inactive)"}
{"compound": "CCOC(=O)[C@H](CCc1ccccc1)N[C@@H](C)C(=O)N1[C@H](C(=O)O)C[C@@H]2CCC[C@@H]21", "activity change, negative = inhibition": "0.283% (inactive)"}
{"compound": "CCN(CC)CCOc1ccccc1C(=O)CCc1ccccc1", "activity change, negative = inhibition": "4.34% (inactive)"}
{"compound": "COc1cc(C(=O)NCc2ccc(OCCN(C)C)cc2)cc(OC)c1OC", "activity change, negative = inhibition": "4.86% (inactive)"}
{"compound": "C[C@@H](O)[C@H]1C(=O)N2C(C(=O)O)=C(S[C@@H]3CN[C@H](CNS(N)(=O)=O)C3)[C@H](C)[C@H]12", "activity change, negative = inhibition": "-4.18% (inactive)"}
{"compound": "CCN(CC)CCOC(=O)C(Cc1cccc2ccccc12)CC1CCCO1", "note": "(centres undefined)", "activity change, negative = inhibition": "-0.791% (inactive)"}
{"compound": "COc1cc(C(=S)N2CCOCC2)ccc1O", "activity change, negative = inhibition": "-4.72% (inactive)"}
{"compound": "CC(=O)Nc1ccc(OCC(O)CNC(C)C)cc1", "note": "(centres undefined)", "activity change, negative = inhibition": "-4.3% (inactive)"}
{"compound": "CCCCCCCCNC(C)C(O)c1ccc(SC(C)C)cc1", "note": "(centres undefined)", "activity change, negative = inhibition": "-11.8% (inactive)"}
{"compound": "N#CCC(=O)NN", "activity change, negative = inhibition": "-4.18% (inactive)"}
{"compound": "CC(=O)NO", "activity change, negative = inhibition": "0.548% (inactive)"}
{"compound": "C/C=C/c1ccc(O)c(OC)c1", "activity change, negative = inhibition": "-7.13% (inactive)"}
{"compound": "NC(=O)n1c(O)c(C(=O)c2cccs2)c2cc(Cl)ccc21", "Potency": "inactive"}
{"compound": "O=C(CN1CCN(Cc2ccc3c(c2)OCO3)CC1)N1c2ccccc2Sc2ccccc21", "activity change, negative = inhibition": "-6.04% (inactive)"}
{"compound": "CCN(CC)CCNC(=O)c1cc(Br)c(N)cc1OC", "activity change, negative = inhibition": "-1.36% (inactive)"}
{"compound": "CCc1cc(Cl)c(OC)c(C(=O)NC[C@@H]2CCCN2CC)c1O", "Potency": "inactive"}
{"compound": "CN(C)CCN1C(=O)c2ccccc2N(C)c2ccccc21", "activity change, negative = inhibition": "0.0491% (inactive)"}
{"compound": "CC(C)(C)NCC(O)COc1cccc2c1C[C@H](O)[C@H](O)C2", "note": "(some centres undefined)", "activity change, negative = inhibition": "-5.3% (inactive)"}
{"compound": "Cc1cc(-c2ccccc2)nnc1NCCN1CCOCC1", "activity change, negative = inhibition": "2.3% (inactive)"}
{"compound": "COc1ccc(S(=O)(=O)N2c3ccc(Cl)cc3[C@@](O)(c3ccccc3Cl)[C@H]2C(=O)N2CCC[C@@H]2C(N)=O)cc1OC", "activity change, negative = inhibition": "-5.45% (inactive)"}
